Measured potencies and affinities stand elsewhere. Inconclusive results are not listed. Activity calls are given as the source filed them.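 The calls were made as follows, unless noted: active = fitted dose curve reaches 40% lysis signal rise at or below the highest valid concentration tested for that sample; inconclusive = flat fit between 30% and 70%, or poor curve fit; inactive = signal falls, stays flat within 30%, or no crossing.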
Columns and labels:
[1] = Cryptococcus neoformans growth inhibition, dose response, Alamar Blue, cherry-picks (AID 686998;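 active = falling signal with fitted half-maximal potency no higher than twice the top valid tested dose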)
[2] = inducers of Cryptococcus neoformans cell lysis, dose response, AK release luminescence, cherry-picks (AID 687000);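 also: luminescent detection of adenylate kinase leaking from lysed yeast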
[3] = HepG2 cell cytotoxicity, dose response, cytotoxicity control, cherry-picks, set 2 (AID 687002;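 active = a dose-response fit showing signal loss, with half-maximal concentration no higher than twice the top tested dose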)
[4] = HeLa cell cytotoxicity, dose response, cytotoxicity control, ATP luminescence, cherry-pick samples (AID 687004;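 active = a fitted half-maximal concentration no higher than twice the top valid tested dose, with signal falling as cells die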)

Measured: outcome

Cc1ccc(OCC(=O)NCc2ccccc2)cc1
inactive: all assays above

O=C(C[C@@H]1C=C[C@@H](NC(=O)C2CCC2)[C@H](CO)O1)NC1CCC1
inactive: all assays above

Cc1noc(C)c1S(=O)(=O)Nc1ccc2c(c1)CC(=O)N([C@@H](C)CO)C[C@@H](C)[C@@H](CN(C)S(=O)(=O)c1cccs1)O2
inactive: all assays above

O=C(C[C@H]1CC[C@@H]2[C@H](COC[C@@H](O)CN2Cc2cccc(C(F)(F)F)c2)O1)NCc1ccc(Cl)cc1
inactive: all assays above

C[C@@H]1CN([C@@H](C)CO)S(=O)(=O)c2ccc(C#C[C@@H](C)O)cc2O[C@@H]1CN(C)C(=O)C1CCCCC1
inactive: all assays above

COc1ccc(C#Cc2ccc3c(c2)O[C@H](CN(C)C(=O)Nc2cccc(OC)c2)[C@H](C)CN([C@@H](C)CO)S3(=O)=O)cc1
inactive: all assays above

CO[C@@H](CN(C)Cc1ccc2c(c1)OCO2)[C@@H](C)CN(C(=O)c1ccccc1)[C@H](C)CO
inactive: all assays above

C/C=C/c1cnc2c(c1)C(=O)N([C@H](C)CO)C[C@@H](C)[C@@H](CN(C)C(=O)C1CCCCC1)O2
inactive: all assays above

COc1cccc(S(=O)(=O)Nc2ccc3c(c2)[C@H]2C[C@H](CC(=O)NCc4ccccc4F)O[C@@H](CO)[C@H]2O3)c1
inactive: all assays above

C[C@@H]1CN([C@H](C)CO)C(=O)CCCn2cc(nn2)CO[C@@H]1CN(C)C(=O)CCCN(C)C
inactive: all assays above

C/C=C/c1cnc2c(c1)C(=O)N([C@@H](C)CO)C[C@@H](C)[C@@H](CN(C)C(=O)C1CCCCC1)O2
inactive: all assays above

C[C@H](CO)N1C[C@H](C)[C@H](CN(C)Cc2cccc(C(F)(F)F)c2)OCc2cnnn2CCCC1=O
inactive: all assays above

CNC[C@H]1OCCCC[C@H](C)Oc2ccc(NC(=O)CCCN(C)C)cc2C(=O)N([C@H](C)CO)C[C@@H]1C
inactive: all assays above

O=C(CSc1ncnc2c1cnn2-c1ccc(Cl)cc1)NCc1ccc2c(c1)OCO2
inactive: all assays above

COc1cccc(S(=O)(=O)Nc2ccc3c(c2)[C@H]2C[C@H](CC(=O)NCc4cccc(F)c4)O[C@@H](CO)[C@H]2O3)c1
inactive: all assays above

C[C@H](CO)N1C[C@H](C)[C@H](CN(C)S(=O)(=O)c2ccccc2)Oc2ccc(NS(=O)(=O)c3ccc(F)cc3)cc2C1=O
inactive: all assays above

C[C@@H]1CN([C@H](C)CO)C(=O)c2cc(-c3ccc(F)cc3)cnc2O[C@H]1CN(C)CC1CCCCC1
inactive: all assays above

C[C@@H]1CN([C@@H](C)CO)C(=O)c2cc(NS(=O)(=O)c3ccccc3)ccc2O[C@H]1CN(C)C(=O)NC1CCCCC1
inactive: all assays above

CO[C@@H]1CN(C)C(=O)c2cc(NS(=O)(=O)c3ccc(C)cc3)ccc2OC[C@@H](C)N(C)C[C@@H]1C
inactive: all assays above

CC(C)NC(=O)Nc1ccc2c(c1)C(=O)N([C@@H](C)CO)C[C@@H](C)[C@@H](CN(C)S(=O)(=O)c1ccc(Cl)cc1)OCCCC[C@@H](C)O2
inactive: all assays above

C[C@H](CO)N1C[C@H](C)[C@H](CN(C)C(=O)c2ccccn2)Oc2ncc(-c3ccccc3)cc2C1=O
inactive: all assays above

C[C@@H]1CN([C@H](C)CO)C(=O)c2cc(NS(=O)(=O)c3ccccc3)ccc2O[C@H]1CN(C)C(=O)NC1CCCCC1
inactive: all assays above

COCC(=O)N1C[C@H](C)[C@@H](OC)CN(C)C(=O)c2ccc(NS(C)(=O)=O)cc2OC[C@@H]1C
inactive: all assays above

C[C@H](CO)N1C[C@H](C)[C@@H](CN(C)C(=O)Nc2cccc3ccccc23)Oc2c(cccc2N(C)C)C1=O
inactive: all assays above

O=C(NC(=S)Nc1ccc(CN2CCOCC2)cc1)c1ccccc1[N+](=O)[O-]
inactive: all assays above

O=C(C[C@@H]1CC[C@@H]2[C@H](COC[C@H](O)CN2Cc2cccc(C(F)(F)F)c2)O1)NCc1ccccc1
inactive: all assays above

C[C@H]1CN([C@@H](C)CO)C(=O)c2cc(NC(=O)Nc3ccc4c(c3)OCO4)ccc2O[C@@H]1CN(C)CC1CCCCC1
inactive: all assays above

Cc1noc(C)c1NC(=O)N(C)C[C@@H]1Oc2ccc(NS(=O)(=O)c3cn(C)cn3)cc2CC(=O)N([C@H](C)CO)C[C@H]1C
inactive: all assays above

CNC(=O)C[C@@H]1CC[C@@H]2[C@H](COc3ccc(NC(=O)c4cc(C)on4)cc3C(=O)N2C)O1
inactive: all assays above

COc1ccc(CN(C)C[C@@H]2OCCCC[C@H](C)Oc3ccc(N(C)C)cc3C(=O)N([C@H](C)CO)C[C@@H]2C)cc1
inactive: all assays above

Cc1ccc(NC(=O)C2(C)CCN2C(=O)CC2CCCC2)cc1 (configuration not stated)
inactive: all assays above

C[C@H]1CN([C@@H](C)CO)C(=O)Cc2cc(NC(=O)Nc3ccccc3)ccc2O[C@@H]1CN(C)C(=O)Nc1ccc2c(c1)OCO2
inactive: all assays above

CCn1cc(C(=O)N(C)c2ccc(OC)cc2OC)c2cc(OC)c(OC)cc2c1=O
inactive: all assays above

COc1ccc(-n2ncc3c(SCC(=O)N4CCN(c5ccccc5OC)CC4)ncnc32)cc1
inactive: all assays above

CC(C)NC(=O)N(C)C[C@H]1OCCCC[C@@H](C)Oc2ccc(NC(=O)c3ccccc3)cc2C(=O)N([C@@H](C)CO)C[C@@H]1C
inactive: all assays above

Cc1noc(C)c1S(=O)(=O)Nc1ccc2c(c1)CC(=O)N([C@@H](C)CO)C[C@H](C)[C@@H](CN(C)S(=O)(=O)c1cn(C)cn1)O2
inactive: all assays above

O=C(NC1CCCCC1)N[C@H]1C=C[C@@H](CC(=O)N2CCOCC2)O[C@H]1CO
inactive: all assays above

CCOc1cc(/C=N/NC(=O)CCCC(=O)NC2CCCCC2)ccc1O
inactive: all assays above

C[C@H]1CN([C@@H](C)CO)C(=O)c2cc(NC(=O)Nc3cccc4ccccc34)ccc2O[C@@H]1CN(C)C(=O)Nc1ccc(C(F)(F)F)cc1
inactive: all assays above

C[C@H]1CN([C@@H](C)CO)S(=O)(=O)c2ccc(C#Cc3cccc(F)c3)cc2O[C@@H]1CN(C)C
inactive: all assays above

CCC(=O)N[C@H]1C=C[C@H](CC(=O)NCC2CCCCC2)O[C@@H]1CO
inactive: all assays above

O=C([C@H]1[C@H](CO)[C@H]2Cn3c(cccc3=O)[C@@H]1N2Cc1cccc(Cl)c1)N1CCOCC1
inactive: all assays above

COc1ccc(-c2cnc3c(c2)C(=O)N([C@H](C)CO)C[C@H](C)[C@H](CN(C)Cc2ccc(F)cc2)O3)cc1
inactive: all assays above

CO[C@@H]1CN(C)C(=O)c2ccc(NC(=O)C3CC3)cc2OC[C@H](C)N(C(=O)c2ccncc2)C[C@H]1C
inactive: all assays above

CNC[C@@H]1OCCCC[C@H](C)Oc2ccc(NC(=O)Nc3ccc(F)cc3)cc2C(=O)N([C@@H](C)CO)C[C@H]1C
inactive: all assays above

COc1ccc(NC(=O)Nc2ccc3c(c2)C(=O)N([C@H](C)CO)C[C@@H](C)[C@@H](CN(C)S(=O)(=O)c2ccc(Cl)cc2)OCCCC[C@H](C)O3)cc1
inactive: all assays above

Cc1noc(C)c1NC(=O)Nc1ccc2c(c1)C(=O)N(C)[C@H]1CC[C@H](CC(=O)N[C@H]3CCN(Cc4ccccc4)C3)O[C@H]1CO2
inactive: all assays above

COC(=O)N(C)C[C@H]1OCc2cn(nn2)CCCC(=O)N([C@H](C)CO)C[C@@H]1C
inactive: all assays above

Source: PubChem BioAssay
